For orientation: AC50 means the concentration giving half of the maximal activity seen.

Records with an inconclusive call do not appear. The source made the active and inactive calls. Unless noted, cut-off not given; nearly all actives show AC50 up to about 26 µM. Non-standard residues stand in square brackets, D forms with d. Residues, ends and D or L forms follow the SMILES beside them. pGlu = O=C1CC[C@@H](C(=O)O)N1; Thz = O=C(O)[C@@H]1CSCN1

Assay [1] concerns Neuropilin-2 / VEGF-C interaction (human). Put plainly: inhibitors of NRP2–VEGF-C binding, biochemical, microplate binding format, z-score (AID 743281; call rule not given here). Particulars: microplate NRP2/VEGF-C binding assay; stronger effect = lower value.
Assay [2] can be described thus: differential killing of epithelial or mesenchymal cells, primary screen, imaging, PC-3E GFP, TEM4-18 mCherry, co-culture (AID 1345086;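 active means compounds killing one labelled cell type while sparing the other, by normalised counts and ratio limits, not self-fluorescent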;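 on all read-outs here: cells exposed to compound for 72 h before imaging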;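 on red/green cell ratio (normalised): normalised mesenchymal count divided by normalised epithelial count so high means epithelial killing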). Particulars: imaging cell counts, at 1 µM; for red/green cell ratio (normalised): actives lie on both sides, counts scaled to control wells, 1 = unselective.
The nature of assay [3]: growth inhibition of DIPG glioma cells, dose response, cell-based, SU-DIPG-XIII, MIPE4.0, CellTiter-Glo, qHTS (AID 1347061; cut-off not given, nearly all actives have AC50 up to about 37 µM;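 further: cells exposed to compound for 48 hours before readout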). Particulars: SU-DIPG-XIII viability, CellTiter-Glo ATP luminescence.
Assay [4] is described as follows: growth inhibition of DIPG glioma cells, dose response, cell-based, JHH-DIPG-1, MIPE4.0, CellTiter-Glo, qHTS (AID 1347062; cut-off not given, nearly all actives have AC50 up to about 27 µM;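 on AC50: cells exposed to compound for two days before readout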). Particulars: JHH-DIPG-1 viability, CellTiter-Glo ATP luminescence.
Assay [5] can be described thus: growth inhibition of DIPG glioma cells, dose response, cell-based, SU-DIPG-IV, MIPE4.0, CellTiter-Glo, qHTS (AID 1347063; cut-off not given, nearly all actives have AC50 up to about 30 µM;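 further: compound exposure lasted 48 hours before the viability readout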). Particulars: SU-DIPG-IV viability, CellTiter-Glo ATP luminescence. On the technique in general: In ATP-based viability assays light output follows the ATP content of the culture.
Assay [6] can be described thus: SU-DIPG-VI glioma cell viability, MIPE4.0 library, CellTiter-Glo luminescence, qHTS (AID 1347066; cut-off not given, nearly all actives have AC50 up to about 30 µM;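 further: cells exposed to compound for 48 hours before readout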). Particulars: CellTiter-Glo ATP luminescence.
In assay [7] the target is NAD(+) hydrolase SARM1 (Homo sapiens) (UniProt Q6SZW1). Put plainly: SARM1 TIR NADase inhibitors, cell lysate, NAD-Glo luminescence (AID 1508614;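 active means compound whose remaining NAD level is above about 45 nM, limit read from the data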). Particulars: SAM-TIR HEK293T lysate NADase, at 1 µM, stronger effect = higher value.
Chain of NAD(+) hydrolase SARM1 (Homo sapiens) (Q6SZW1 whole entry, looked up): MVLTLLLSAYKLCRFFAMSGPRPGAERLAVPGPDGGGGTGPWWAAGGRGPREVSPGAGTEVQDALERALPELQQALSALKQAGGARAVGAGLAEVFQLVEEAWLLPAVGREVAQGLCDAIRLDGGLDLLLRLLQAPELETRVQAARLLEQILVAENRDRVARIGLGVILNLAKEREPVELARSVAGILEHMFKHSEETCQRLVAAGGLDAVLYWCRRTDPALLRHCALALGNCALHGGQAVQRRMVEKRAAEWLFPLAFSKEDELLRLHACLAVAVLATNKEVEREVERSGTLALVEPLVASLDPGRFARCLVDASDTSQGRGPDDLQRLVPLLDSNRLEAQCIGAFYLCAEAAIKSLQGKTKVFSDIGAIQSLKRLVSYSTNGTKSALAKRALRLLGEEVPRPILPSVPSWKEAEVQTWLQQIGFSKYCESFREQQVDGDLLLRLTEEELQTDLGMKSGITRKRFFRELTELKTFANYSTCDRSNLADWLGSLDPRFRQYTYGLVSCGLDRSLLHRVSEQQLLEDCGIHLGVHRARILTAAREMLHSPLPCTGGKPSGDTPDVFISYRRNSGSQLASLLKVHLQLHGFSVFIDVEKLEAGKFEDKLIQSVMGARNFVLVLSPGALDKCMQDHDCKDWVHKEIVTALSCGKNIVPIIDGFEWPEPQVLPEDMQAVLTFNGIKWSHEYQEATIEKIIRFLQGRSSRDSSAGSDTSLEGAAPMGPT
Assay [8] is described as follows: growth inhibition of DIPG glioma cells, dose response, cell-based, SU-DIPG-XVII, MIPE5.0, CellTiter-Glo, qHTS (AID 1347060).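 On AC50: cells exposed to compound for 48 hours before viability readout.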 Particulars: SU-DIPG-XVII viability, CellTiter-Glo ATP luminescence.
Assay [9] can be described thus: growth inhibition of DIPG glioma cells, dose response, cell-based, SU-DIPG-XIII, MIPE5.0, CellTiter-Glo, qHTS (AID 1347064; cut-off not given, nearly all actives have AC50 up to about 23 µM). Particulars: SU-DIPG-XIII viability, CellTiter-Glo ATP luminescence.
The nature of assay [10]: viability loss in pontine glioma line – cell-based, SU-DIPG-XXV, MIPE5.0, CellTiter-Glo, qHTS, dose response (AID 1347065).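 Further: cells exposed to compound for 48 hours before ATP readout.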 Particulars: CellTiter-Glo ATP luminescence.
A short description of assay [11]: JHH-DIPG-1 glioma cell viability, MIPE5.0 library, CellTiter-Glo luminescence, qHTS (AID 1347067).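 Further: cells exposed to compound for 48 hours before readout.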 Particulars: JHH-DIPG-1 glioma viability, CellTiter-Glo ATP luminescence.
Assay [12] can be described thus: SU-DIPG-XXV glioma cell viability, MIPE5.0 library, qHTS (AID 1347068; cut-off not given, nearly all actives have IC50 up to about 30 µM).
Setting [13] is: measured here: epithelial PC-3E GFP cell survival.
[14] abbreviates: measured here: mesenchymal TEM4-18 mCherry cell survival.

For the compound `CN(C)CCc1c[nH]c2ccc(Cn3cncn3)cc12`, the compound was classed as inactive in [1], in [3] and in assay [6]. For the same compound, the red/green cell ratio (normalised) in assay [2] was 0.92 (inactive). In addition, the normalised cell number in assay [2] (setting [13]) turned out to be 1.24; in assay [2] (setting [14]) it was 1.13. The AC50 in assay [4] and in [5] was 20.9 µM (active) throughout. Moreover, in [7], the remaining NAD is 10 nM (inactive).
For the compound `CN/C(=C\[N+](=O)[O-])NCCSCc1csc(CN(C)C)n1`, the z-score in assay [1] is 0.209 (inactive). The red/green cell ratio (normalised) in [2] was 0.9 (inactive). Besides, the normalised cell number in assay [2] (setting [13]) was found to be 1.14; in assay [2] (setting [14]), 1.02. In addition, the remaining NAD in assay [7] is 10 nM (inactive).
In the case of `CN1[C@@H]2CCC[C@H]1CC(NC(=O)c1nn(C)c3ccccc13)C2` (some centres undefined), in assay [1], the z-score is 1.21 (inactive). Further, the call in assay [8], in [3], in assay [4], in assay [9], in assay [10] and in assay [6] was inactive. The result in assay [11] and in [12] was inactive. In addition, the remaining NAD in [7] was 10 nM (inactive).
Turning to `CCCCN1CCCC1CNC(=O)c1cc(C#N)c2ccccc2c1OC` (centres undefined), the z-score in assay [1] is 1.01 (inactive).
`NCC(O)c1ccc(O)c(O)c1` (centres undefined): the red/green cell ratio (normalised) in assay [2] is 1.25 (inactive). The normalised cell number in assay [2] (setting [13]) is 1.16; in assay [2] (setting [14]), 1.45.
Take `C[C@@H](c1ncncc1F)[C@](O)(Cn1cncn1)c1ccc(F)cc1F`: in [1], the z-score is 1.15 (inactive). The red/green cell ratio (normalised) in assay [2] was 1.03 (inactive). In addition, the results for the normalised cell number in assay [2] (setting [13]) and in [2] (setting [14]) were 0.93 and 0.96, respectively. Also, the compound was called inactive in assay [3], in assay [5], in assay [10], in [6], in assay [11] and in assay [12]. For the same compound, in assay [7], the remaining NAD was 10 nM (inactive).
Regarding `COc1ccc2[nH]c(S(=O)Cc3ncc(C)c(OC)c3C)nc2c1` (centres undefined), the result in [1], in assay [11] and in [12] was inactive. Further, the red/green cell ratio (normalised) in assay [2] was 0.83 (inactive). In addition, the normalised cell number in [2] (setting [13]) worked out at 1.11; in assay [2] (setting [14]), 0.92.
Regarding `CC(Cc1ccc(O)c(O)c1)(NN)C(=O)O` (centres undefined), the red/green cell ratio (normalised) in assay [2] was 1.18 (inactive). In addition, the results for the normalised cell number in assay [2] (setting [13]) and in assay [2] (setting [14]) were 1.1 and 1.3, respectively. The result in assay [8], in assay [3], in assay [4], in assay [5], in [9] and in assay [10] was inactive. Further, the call in [6] and in assay [11] was inactive.
As to `COC(=O)C[C@](O)(CCCC(C)(C)O)C(=O)O[C@@H]1C(OC)=C[C@]23CCCN2CCc2cc4c(cc2[C@H]13)OCO4`, the outcome in assay [1] was inactive.
`CC(C)(S)C(N)C(=O)O` (centres undefined): the red/green cell ratio (normalised) in [2] was 0.95 (inactive). Also, the normalised cell number was determined as 1 in assay [2] (setting [13]) and 0.96 in assay [2] (setting [14]).
As for `O=C1CC[C@@H](C(=O)N2CSC[C@H]2C(=O)O)N1` ([pGlu]-[Thz]-OH), the z-score in assay [1] is -0.307 (inactive). In addition, the red/green cell ratio (normalised) in assay [2] is 0.96 (inactive). In addition, the normalised cell number was determined as 0.97 in assay [2] (setting [13]) and 0.93 in [2] (setting [14]). For the same compound, the remaining NAD in [7] is 10 nM (inactive).
For `COc1nc(C)nc(Cl)c1NC1=NCCN1`, in assay [1], the z-score was -0.63 (inactive). Also, the half-maximal activity concentration (AC50) in assay [8] was 23.5 µM (active). Besides, the compound was classed as inactive in [3], in assay [4], in assay [5], in assay [9], in assay [10] and in [6]. Further, the call in assay [12] was inactive.
